High-throughput results: PubChem BioAssay, several laboratories
NPR2 activator: GC-B (human) receptor activation; AID 1920062; P20594; activation, % at 10 µM; HEK293-GC-B cells, CNP EC30, cGMP TR-FRET; 0% at EC30 CNP, 100% saturating CNP; hit rate 0.11% among 370,000;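 active = activation at 10 µM reaching about 35% in either raw or pattern-adjusted values, limit read from the data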
Rce1 inh: inhibitors of yeast Ras-converting enzyme. Q03530. yeast membranes, quenched prenylated peptide cleavage fluorescence. calls only. hit rate 0.27% among 290,000;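 active = fall in fluorescence gain of 50% or more versus controls, with final raw signal at or below 3038400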;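 note: plate controls were neutral control wells for no effect and wells lacking membranes for full effect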
PLC-beta3 inh: inhibitors of human phospholipase C beta3; inhibition, % at 12.2 µM; hit rate 0.18% among 370,000; Purified PLC-beta3, fluorogenic substrate, fluorescence; Q01970; in the data active = inhibition above about 11%;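 note: 0% = median of compound wells on plate and 100% = full blocker control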
GC-A act: GC-A (human) enzyme activation; HEK293 GC-A cells, cGMP TR-FRET, EC30 ANP; 0% at EC30 ANP, 100% saturating ANP; activation, % at 10 µM; hit rate 0.14% among 370,000; in the data active = activation above about 40%
PfM18AAP inh: PfM18AAP enzyme inhibition; recombinant PfM18AAP, H-Glu-NHMec fluorogenic cleavage; inhibition, % at 7.35 µM; AID 1822; hit rate 1.2% among 290,000;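 active = inhibition above the campaign mean inhibition over all tested compounds plus 3 SD, cut at about 28% in these data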;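 note: 0% = plate median of test compound wells and 100% = 2 mM ZnCl2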
PLCg1 inh: blocks human PLC-gamma1 enzyme activity. P19174. purified PLC-gamma1, fluorogenic substrate, fluorescence. inhibition, % at 12.2 µM. hit rate 0.84% among 370,000. AID 720700
PLCg1 ctr: counter-screen for PLC-beta3 inhibitors: inhibitors of human PLC-gamma1. AID 743258. shares compounds with PLCg1 inh. inhibition, % at 12.3 µM. purified PLC-gamma1, fluorogenic substrate, fluorescence. hit rate 3.1% among 3,300
PLCbeta3 conf: human PLC-beta3 inhibition, confirmation; shares compounds with PLCg1 inh; purified PLC-beta3, fluorogenic substrate fluorescence; inhibition, % at 12.3 µM; hit rate 1% among 3,300; AID 743261; in the data active = inhibition above about 11%
An asterisk follows results filed as active; i = inactive; · = no result shown. Rows were chosen to be rich in hits. Some 2.2% of all compounds tested hit in one or more screens of this group. Cut-off read from the data, not from the text of the source, unless noted: active = inhibition above about 9.5%; inactive = the rest.

SMILES | NPR2 activator | Rce1 inh | PLC-beta3 inh | GC-A act | PfM18AAP inh | PLCg1 inh | PLCg1 ctr | PLCbeta3 conf
Cc1c(C(c2cccc([N+](=O)[O-])c2O)c2c(C)n(C)n(-c3ccccc3)c2=O)c(=O)n(-c2ccccc2)n1C | -2 | i | 3 | 0 | -3 | 2 | · | ·
C[N+]1=C(N)N[C@@]2(C=C3CCCCC3n3c(=O)n(-c4ccccc4)c(=O)n32)C1 (stereo partly drawn) | -2 | · | -3 | 2 | · | 0 | · | ·
COc1ccc(CC(NC(C)=O)C(=O)NC2CCN(C(=O)Nc3ccccc3C)CC2)cc1OC (stereo not drawn) | 4 | i | -5 | -3 | 0 | 11* | -5 | -2
COc1cc(C(=O)NCc2ccc(C)cc2)ccc1OC(F)F | -6 | i | -3 | 3 | 0 | 9.7* | 1 | -6
O=C(Cc1ccccc1)N1CCC(Oc2cccnc2)CC1 | -7 | · | -1 | 3 | · | 0 | · | ·
CCOC(=O)c1[nH]c2ccc(OC)cc2c1NC(=O)C(C)N1CCC2(CC1)OCCO2 (stereo not drawn) | · | · | · | · | 4 | · | · | ·
O=C(O)c1cc(NN=Nc2cccc([N+](=O)[O-])c2)cc([N+](=O)[O-])c1 | -2 | i | 7 | 0 | 3 | 4 | · | ·
Cc1nc2c(=O)oc3ccccc3c2n1-c1ccccc1 | 10 | i | 1 | 0 | -13 | -1 | · | ·
Cc1ccc(/C(N)=N/OC(=O)c2ccc(Cl)cc2Cl)cc1 | -3 | i | 13* | 8 | -2 | 6 | -1 | -1
CCCCn1c(-c2nonc2NC(=O)c2ccccc2Cl)nc2ccccc21 | 4 | · | -4 | 3 | · | 12* | -10 | -7
CCCS(=O)(=O)N1CCC(C(=O)NCCN2CCC(Cc3ccccc3)CC2)CC1 | -5 | i | 13* | -5 | -7 | 15* | -5 | -5
CCOC(=O)[C@]12CCCC=C1N(CCCOC)C(=O)[C@@H]2CC(=O)NCc1ccc(OC)c(OC)c1 | 1 | · | -1 | 3 | · | -1 | · | ·
O=C(NC1CCCCN(Cc2cccc(Cl)c2)C1=O)c1cccc(F)c1 (stereo not drawn) | 1 | · | -5 | 1 | · | 1 | · | ·
CCC(=O)N(Cc1ccccc1)c1ccccc1C(=O)Nc1cc(OC)ccc1OC | 0 | · | -7 | -7 | · | -5 | · | ·
O=C(Nc1ccc(F)c(Cl)c1)c1cc(C2CCCN(S(=O)(=O)c3cccc4cccnc34)C2)on1 (stereo not drawn) | 8 | · | 11* | 4 | · | 1 | -9 | -5
COc1ccc(NC(=O)N(C)C[C@H]2Oc3c(NC(=O)C4CCCCC4)cccc3C(=O)N([C@H](C)CO)C[C@@H]2C)cc1 | -2 | · | 3 | -5 | · | 0 | · | ·
CCC(Oc1ccccc1)C(=O)Nc1cc(C)on1 (stereo not drawn) | 3 | i | 0 | 2 | -14 | 1 | · | ·
Cc1csc(NC(=O)c2ccc(COc3ccc(Cl)c(Cl)c3)o2)n1 | -2 | · | -6 | 24 | · | -6 | · | ·
O=C1C[C@@H](c2ccccc2)N=C2N(CC3CC3)C/C(=C/c3ccccc3)N12 | -6 | · | -31 | 0 | · | -23 | · | ·
CC1(C(=O)NC2CCCCCCC2)CCC(=O)N1Cc1cccnc1 (stereo not drawn) | 2 | i | 4 | 3 | -7 | 13* | 0 | -2
O=c1[nH]n(-c2ccc(Cl)cc2)c(=O)c(Cl)c1Cl | -2 | i | 3 | 3 | -3 | 9.8* | -8 | -7
CCCCOC(=O)CSc1nc2c(c(=O)[nH]c(=O)n2C)n1C/C=C(\C)Cl | -3 | i | 6 | 0 | 6 | 13* | 2 | 3
Cc1cccc(NC(=O)CN(C)S(=O)(=O)c2ccc(Br)cc2)n1 | -5 | i | 2 | -11 | -4 | 10* | -7 | -4
CCOC(=O)c1ccc(N2CSC3=C(C#N)C(c4ccc(OC)cc4OC)CC(=O)N3C2)cc1 (stereo not drawn) | 2 | i | -4 | -2 | 21 | -1 | · | ·
Cn1c(=O)[nH]c(=O)c2c1nc(N1CCOCC1)n2CCN1CCOCC1 | 3 | i | 1 | -2 | -5 | 2 | · | ·
Cc1cccc(OCCC(=O)Nc2ccc(F)c(F)c2)c1 | 3 | i | 0 | -3 | 0 | 9.7* | -1 | 2
Cc1ccc(NC(=O)COC(=O)c2cc(-c3cccs3)nn2-c2ccccc2)cc1[N+](=O)[O-] | -10 | i | 4 | -18 | -3 | 11* | -4 | -6
CCc1ccc(NC(=O)c2cccc(NC3=NC4CS(=O)(=O)CC4S3)c2)cc1 (stereo not drawn) | -11 | i | 1 | 2 | 2 | 1 | · | ·
